This note sets out measurements from PubChem BioAssay AID588432 (Broad Institute, 2011).

Activity calls are given as the source filed them.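 How the source made its calls: active means luciferase inhibitors whose fitted dose curve gives a half-maximal potency within ten times the top tested dose; inconclusive means flat curve with 30 to 70% inhibition, or a poor fit; inactive means the rest.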

A short description of this assay: luciferase inhibitors in kinase-free ADP detection – biochemical, luminescence, cherry-pick, set 04, artefact control for Dyrk1A inhibitor project, dose response (AID 588432). The conditions noted are these: ADP-Glo luminescence without kinase, luciferase artifact; series mostly up to 12 µM.
Consider `Clc1ccc(CNc2cc(-c3ccc4c(c3)OCO4)ncn2)cc1`, for which the result was inactive.

As to `c1cc(-c2ccc3c(c2)OCO3)nc(Nc2ccc3c(c2)OCO3)n1`, the compound was classed as inactive.

With `Cc1ccc(CN(C)c2ncnc3ccc(-c4ccc5c(c4)OCO5)cc23)o1`, the result was inactive.

For `c1csc(CNc2ncnc3ccc(-c4ccoc4)cc23)c1`, the result was inactive.

Take `FC(F)(F)c1cccc(Nc2nccc(-c3ccc4c(c3)OCO4)n2)c1`: the compound was called inactive.

Take `Cc1cccc(CNc2ncnc3ccc(-c4cccc(Cl)c4)cc23)c1`: the compound was called inactive.

With `Brc1ccc(CNc2nccc(-c3ccc4c(c3)OCO4)n2)cc1Br`, the outcome was inactive.

Regarding `c1cncc(CNc2nccc(-c3ccc4[nH]ncc4c3)n2)c1`, the compound was classed as inactive.

For `Clc1cc(Cl)cc(CNc2nccc(-c3ccc4c(c3)OCO4)n2)c1`, the result was inactive.

Take `Cc1nc(CN(C)c2ncnc3ccc(-c4ccc5c(c4)OCO5)cc23)cs1`: the call was inactive.

In the case of `Cc1ccc(CNc2ncnc3ccc(-c4ccoc4C)cc23)o1`, the result was inactive.

Regarding `c1cncc(CNc2nccc(-c3ccc4c(c3)OCO4)n2)c1`, the outcome was inactive.

With `Brc1cc(Br)cc(CNc2nccc(-c3ccc4c(c3)OCO4)n2)c1`, the call was inactive.

`c1nc(NCC2CCCO2)c2cc(-c3ccc4c(c3)OCO4)ccc2n1` (centres undefined): the call was inactive.

As for `Cc1occc1CNc1ncnc2ccc(-c3ccc4c(c3)OCO4)cc12`, the compound was classed as inactive.

For the compound `Cc1nc(CNc2ncnc3ccc(-c4ccc5c(c4)OCO5)cc23)cs1`, the result was inactive.

As to `Fc1c(-c2ccc3ncnc(NCc4cccs4)c3c2)ccc2c1OCO2`, the call was inactive.

In the case of `COc1ccc(-c2nccc(NCc3ccc(C)cc3)n2)cc1`, the outcome was inactive.

As for `Cc1csc(CN(C)c2ncnc3ccc(-c4ccc5c(c4)OCO5)cc23)n1`, the compound was classed as inactive.

Regarding `Cc1ccsc1CNc1ncnc2ccc(-c3ccc4c(c3)OCO4)cc12`, the call was inactive.

As to `Clc1ccc(CNc2nccc(-c3ccc4[nH]ncc4c3)n2)cc1Cl`, the call was inactive.

On to `CN(Cc1ccco1)c1ncnc2ccc(-c3ccc4c(c3)OCO4)cc12`, for which the result was inactive.

Take `CCOC(=O)c1ccc(-c2ccc3ncnc(N(C)Cc4sccc4C)c3c2)o1`: the compound was called inactive.

As for `Cc1nc(CNc2ncnc3ccc(-c4ccoc4)cc23)cs1`, the outcome was inactive.

Take `Clc1ccc(CNc2cc(-c3ccc4c(c3)OCO4)ncn2)cc1Cl`: the compound was classed as inactive.

`Clc1ccc(CNc2ncncc2-c2ccc3c(c2)OCO3)cc1Cl`: the outcome was inactive.

`Cn1ccc2cc(-c3ccc4ncnc(NCc5cccc(F)c5)c4c3)ccc21`: the call was inactive.

In the case of `Clc1ccc(CNc2nccc(-c3ccc4cn[nH]c4c3)n2)cc1Cl`, the compound was called inactive.

As for `CCN(Cc1cccs1)c1ncnc2ccc(-c3ccc4c(c3)OCO4)cc12`, the compound was classed as inactive.

In the case of `CCOC(=O)c1ccc(-c2ccc3ncnc(NCc4ccc(C)o4)c3c2)o1`, the result was inactive.

On to `Cc1ccc(CNc2ncnc3ccc(-c4ccc5c(c4)OCO5)cc23)o1`, for which the result was inactive.

In the case of `Clc1ccc(Nc2nccc(-c3ccc4c(c3)OCO4)n2)cc1`, the result was inactive.

`Clc1cc(Cl)cc(CNc2cc(-c3ccc4c(c3)OCO4)ncn2)c1`: the result was inactive.

Regarding `c1csc(CNc2ncnc3ccc(-c4ccc5c(c4)OCO5)cc23)c1`, the outcome was inactive.
